This is one part of a sample in which hits are shown more often than they occur.
Pf Dd2 inh = inhibitors of Plasmodium falciparum Dd2 growth | P. falciparum Dd2 growth, SYBR Green, 72 h | Potency, µM (highest dose often 28.9 µM), inactives show top-dose activity, negative = inhibition, actives largely listed as inhibitors | 4.3% of 120,000 active; active means well fitted inhibition curve with a large enough effect;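 further: plate controls were DMSO vehicle for no effect and reference drug for full effect; nearly all actives have a fitted effect of over 65% in size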
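Infected erythrocytes (Dd2, 0.3% parasitemia, 2.5% hematocrit final) are added to compound in RPMI-1640/Albumax II medium, grown 72 h at 37C in low oxygen, then lysed with saponin/Triton-X containing SYBR Green and read by fluorescence.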
* hit, by the source's call; i = inactive; ! = not confirmed by another sample; [ ] = remark or other dose. Potency means the concentration at half of the fitted maximal effect.

SMILES	Pf Dd2 inh
COc1ccc(C(=O)N2CCC3(CC2)NC(=O)N(Cc2cccc(Cl)c2)C3=O)cc1	i
COc1cccc(CN2C(=O)OC3(CCN(Cc4ccncc4)CC3)C2(C)c2cccnc2)c1 (stereo not drawn)	-8.6%
CCCC1=Nc2cc(C(=O)NCCc3ccc(OC)c(OC)c3)ccc2Sc2ccc(C)cc21	10µM*
COc1cc2c(cc1OC1CCCC1)NC(=O)C21CCN(c2ccnc(C)n2)CC1	12.6µM*
Fc1ccccc1-c1nnc([C@H]2CCN(Cc3ccccc3)C2)o1	i
CC(C)c1nc(N2CCCCCC2)ncc1C(=O)O	13.2%
CNC(=O)[C@H]1C[C@H](Oc2cccnc2)CN1C(=O)Cc1ccccc1	-11.5%
Cc1nc(C2CCCC2)cc([C@H]2CN3CC[C@H]2C[C@@H]3CNC(=O)c2ccco2)n1	i
COCCN[C@H]1[C@@H]2OC[C@@H](O2)[C@@H](NCc2ccc3c(c2)OCO3)[C@@H]1O	-19.0%[44.1 µM]
CCCNC(=O)[C@@H]1Cc2c[nH]c3cccc(c23)[C@H](CC(C)C)N1	i
CCOc1ccc(N(CC)C(=O)CCc2nc(-c3ccccc3F)no2)cc1	46.7%[0.594 µM]
Cc1ccc(-c2cc3c(=O)n(CCNC(=O)Cc4c[nH]c5ccccc45)ccn3n2)c(C)c1	10µM*
Cc1ccc(-c2noc([C@@H]3C[C@H](NS(=O)(=O)c4ccccc4)CN3C)n2)cc1	i
CC(=O)N1CCC(N[C@H]2C[C@@H](Cc3cc(CCO)on3)C2(C)C)CC1	0.7%[44.1 µM]
Cc1ccc(OCCn2cc(C(=O)c3cccs3)c3ccccc32)cc1	3.98µM*
CCCN(C)C(=O)C1CCCN(c2cn[nH]c(=O)c2)C1 (stereo not drawn)	-8.1%
CNc1ncc(C(=O)N2CCN(c3nccc(N)n3)CC(O)C2)cn1 (stereo not drawn)	-1.9%
CC(C)NC(=O)NC[C@H]1C[C@@H]2CCN1C[C@@H]2CN(C)Cc1ccccc1	-23.8%[44.1 µM]
O=S(=O)(NC[C@H]1C[C@@H]2CCN1C[C@@H]2CN1CCc2ccccc21)c1ccc(Cl)cc1	-14.8%
COc1ccc([S+](=O)([O-])N2CC3(CCN(CC(=O)O)CC3)c3cc(OC)c(OCC4CCCC4)cc32)cc1	i
O=C(c1cccc(Cl)c1)N1CCN(C2CCN(Cc3ccccn3)C2=O)CC1 (stereo not drawn)	i
O=C(Nc1ccc([C@@H](O)[C@H]2COCC(=O)N2Cc2ccccn2)cc1)c1ccccc1	25.9%[44.1 µM]
CC(C)=CCN1CCN(C(=O)CCOc2ccccc2)[C@H]2CS(=O)(=O)C[C@H]21	-16.1%
Cc1ccc(Cl)cc1Nc1nn2c(=O)c3ccc(C(=O)Nc4ccc(F)cc4)cc3nc2s1	-5.1%
O=C(CCc1nc2ccccc2[nH]1)N1[C@H]2CC[C@@H]1c1cnc(-c3ccc(F)cc3)nc1C2	11.2µM*
SMILES	Pf Dd2 inh
O=C(Cc1c[nH]c2ncc(-c3cccc(OC(F)(F)F)c3)cc12)NCc1cccnc1	3.98µM*
COc1ccc(N2CCN(CC(O)COc3ccc(C(C)(C)C)cc3)CC2)cc1 (stereo not drawn)	-6.1%
Cc1cc(C)c2c(=O)c3c(oc2c1)C(=O)N(Cc1ccco1)C3c1ccc(F)cc1 (stereo not drawn)	11.4%
CC(=O)N1CCC(C2CCN(S(=O)(=O)c3ccc(C#N)cc3)C2)CC1 (stereo not drawn)	0.8%
CC(C)CCNC(=O)c1ccc2c(c1)N(C)C(=O)c1ccccc1S2	i
O=C(CC1CCN(S(=O)(=O)c2cccs2)C1)NCc1ccccc1 (stereo not drawn)	-4.6%
CC1=C(c2ccc(C)c(C)c2)S(=O)(=O)N=C1N1CCC(C(=O)N2CCC(C(N)=O)CC2)CC1	i
Cc1noc(C)c1CC(=O)N1CC[C@@H](NC(=O)c2cnccn2)[C@H](O)C1	-12.6%
COc1ccc(-c2nc(CSCC(=O)N3CCN(c4cccc(C)c4C)CC3)c(C)o2)cc1OC	10µM*
O=C(NCCSc1c[nH]c2ccccc12)c1ccc(Cl)cc1	-2.3%
N=c1n(CCN2CCCCC2)c2ccccc2n1CC(O)COc1ccc(Cl)cc1Cl (stereo not drawn)	1µM*
Cc1ccccc1CCC1CCCNC1 (stereo not drawn)	11.2µM*
CCOc1ccc(N(C(=O)Cn2nnc3ccccc32)C(C(=O)NCc2ccccc2)c2ccc(OC)cc2)cc1 (stereo not drawn)	-21.7%
CCC(CC)NC(=O)C1CCN(c2cn[nH]c(=O)c2)C1 (stereo not drawn)	20.4%
c1ccc(CCCc2noc(-c3ccc(N4CCCNCC4)nc3)n2)cc1	-14.3%
Cn1ccnc1C(=O)N1CCC(C2CCN(S(C)(=O)=O)CC2)C1 (stereo not drawn)	26.7%
COc1ccccc1CNC(=O)CC1COCCN1C(=O)C1CCCCC1 (stereo not drawn)	3.4%
CC(C)c1ccc(C(=O)N2c3ccccc3CC2c2nc(C3CC3)no2)cc1 (stereo not drawn)	16.6%[5.79 µM]
C#C[C@H]1CN2CC[C@H]1C[C@@H]2COC(=O)Nc1ccc(Br)cc1	i
c1cc(-c2nc(C3CCOC3)nn2Cc2ccc3c(c2)OCO3)[nH]n1 (stereo not drawn)	-12.1%
Cc1noc(C)c1-c1cnc2[nH]cc(CC(=O)NCc3cccnc3)c2c1	-11.2%[44.1 µM]
COc1cc(CN2CCN(Cc3cccc(SC)c3)CC2CCO)cc(OC)c1 (stereo not drawn)	-6.3%
Cc1ccc(C(=O)N2CCCC3(CC(Cc4ccccc4)=NO3)C2)cc1 (stereo not drawn)	-9.4%
COc1ccc(NC(=O)c2ccc3c(=O)n4nc(Nc5ccccc5C)sc4nc3c2)cc1	-10.1%
CCCCn1c(CN(C)C(C)c2ccccc2OC)cnc1S(=O)(=O)CC (stereo not drawn)	8.91µM*
SMILES	Pf Dd2 inh
CCCN(CC1CCOC1)C(=O)c1cccc(Cl)c1 (stereo not drawn)	8.5%[5.79 µM]
O=C(NCc1ccccn1)C1CCN(C2CCN(C3CCCCC3)CC2)CC1	4.6%
Cc1nc2ccccc2n1CC(O)COc1ccc(C(=O)O)cc1 (stereo not drawn)	17.1%
CS(=O)(=O)N1CCC(N2C(=O)C3(CCCCC3)C2c2ccncc2)CC1 (stereo not drawn)	-2.7%
Cc1ccc(-c2nc3c(c(SCc4ccc(Br)cc4)n2)Cc2c(CO)cnc(C)c2O3)cc1	-0.8%
COc1ccc(C(=O)N2CC3(CCN(C)CC3)c3cc(OC)c(OCc4ccccc4)cc32)cn1	i
CCc1cccc(NC(c2ccccc2)c2nnc(-c3ccccc3F)o2)c1 (stereo not drawn)	11.2µM*
Cc1cc(C)n(-c2ccc(NC(=O)C3CCCCN3C(=O)c3ccc[n+]([O-])c3)cc2)n1 (stereo not drawn)	-3.1%
CC(C)CC(=O)NC1CCN(c2cn[nH]c(=O)c2)CC1	-11.3%
O=C(CSc1nc2c([nH]c3ccccc32)c(=O)n1-c1ccc(Cl)cc1)c1ccccc1	55.7%
CCCNC(=O)Cc1csc2nc(C)c(-c3cc(C)n(-c4cccc(C)c4C)n3)c(=O)n12	i
O=C(c1cccs1)N1CC[C@@H]2[C@@H](CCC(=O)N2CCc2cnc[nH]2)C1	-5.0%
CCOc1ccc2c(n1)CCN(C(=O)c1ccc(OCC)c(OCC)c1)C2	-18.6%
O=C(c1cccnc1)N1CC(COc2ccccc2)C2(C1)CN(c1ccccc1)C2 (stereo not drawn)	-26.3%[44.1 µM]
CCn1c(CN2CCCCC2)nc2cc(NC(=O)c3cccc([N+](=O)[O-])c3)ccc21	3.55µM*
O=C1CC2(CCN(CC3CCNC3)C2)Nc2ccccc2N1 (stereo not drawn)	-4.1%[44.1 µM]
O=C(NCC1CN(Cc2ccncc2Cl)CC12CN(c1ccccc1)C2)c1ccccc1 (stereo not drawn)	-2.9%
COc1cccc(-c2cc(C(=O)NCCNc3nc(C)cc(=O)[nH]3)[nH]n2)c1	-15.6%
O=C(O)C[C@@H]1CCN(C(=O)c2ccc(C(F)(F)F)cc2)C[C@@H]1CCN1CCOCC1	-24.8%[44.1 µM]
CCNC(=O)N1CCC[C@@H](O)[C@H](NC(=O)c2ccc(OCCN3CCCC3)cc2)C1	14.4%[44.1 µM]
c1cncc(-c2nc(-c3ccc(OC4CNC4)cc3)no2)c1	5.01µM*
